# Unmarked numbers belong to inactive results. Activity calls are given as the source filed them. Cut-off read from the data, not from the text of the source, unless noted: active = inhibition above about 36%; inactive = the rest.
# Columns and labels:
# [1] = system: transactivating tegument protein VP16 (Human herpesvirus 1); experiment: VP16 transactivation reporter inhibitors, counter-screen for SRC2 inhibitor project, cell-based, luminescence, single concentration (AID 652007); settings: cell-based VP16 transactivation luciferase reporter, at 8.9 µM, stronger effect = higher value
# [2] = biological target: Nuclear receptor coactivator 2 (Homo sapiens) (UniProt Q15596); experiment: SRC2 coactivator transcriptional activity inhibitors, confirmation, cell-based, luminescence, HEK293, triplicate (AID 652008;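 active = mean inhibition above 46.5%, the solvent-only control mean plus 3 SD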;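 note: 0% = DMSO-treated cells and 100% = Gossypol at 36 µM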); settings: HEK293 GAL4-SRC2 luciferase reporter, at 8.9 µM, stronger effect = higher value
# Nuclear receptor coactivator 2 (Homo sapiens), sequence (Q15596 whole entry, looked up, the tested form may be a part): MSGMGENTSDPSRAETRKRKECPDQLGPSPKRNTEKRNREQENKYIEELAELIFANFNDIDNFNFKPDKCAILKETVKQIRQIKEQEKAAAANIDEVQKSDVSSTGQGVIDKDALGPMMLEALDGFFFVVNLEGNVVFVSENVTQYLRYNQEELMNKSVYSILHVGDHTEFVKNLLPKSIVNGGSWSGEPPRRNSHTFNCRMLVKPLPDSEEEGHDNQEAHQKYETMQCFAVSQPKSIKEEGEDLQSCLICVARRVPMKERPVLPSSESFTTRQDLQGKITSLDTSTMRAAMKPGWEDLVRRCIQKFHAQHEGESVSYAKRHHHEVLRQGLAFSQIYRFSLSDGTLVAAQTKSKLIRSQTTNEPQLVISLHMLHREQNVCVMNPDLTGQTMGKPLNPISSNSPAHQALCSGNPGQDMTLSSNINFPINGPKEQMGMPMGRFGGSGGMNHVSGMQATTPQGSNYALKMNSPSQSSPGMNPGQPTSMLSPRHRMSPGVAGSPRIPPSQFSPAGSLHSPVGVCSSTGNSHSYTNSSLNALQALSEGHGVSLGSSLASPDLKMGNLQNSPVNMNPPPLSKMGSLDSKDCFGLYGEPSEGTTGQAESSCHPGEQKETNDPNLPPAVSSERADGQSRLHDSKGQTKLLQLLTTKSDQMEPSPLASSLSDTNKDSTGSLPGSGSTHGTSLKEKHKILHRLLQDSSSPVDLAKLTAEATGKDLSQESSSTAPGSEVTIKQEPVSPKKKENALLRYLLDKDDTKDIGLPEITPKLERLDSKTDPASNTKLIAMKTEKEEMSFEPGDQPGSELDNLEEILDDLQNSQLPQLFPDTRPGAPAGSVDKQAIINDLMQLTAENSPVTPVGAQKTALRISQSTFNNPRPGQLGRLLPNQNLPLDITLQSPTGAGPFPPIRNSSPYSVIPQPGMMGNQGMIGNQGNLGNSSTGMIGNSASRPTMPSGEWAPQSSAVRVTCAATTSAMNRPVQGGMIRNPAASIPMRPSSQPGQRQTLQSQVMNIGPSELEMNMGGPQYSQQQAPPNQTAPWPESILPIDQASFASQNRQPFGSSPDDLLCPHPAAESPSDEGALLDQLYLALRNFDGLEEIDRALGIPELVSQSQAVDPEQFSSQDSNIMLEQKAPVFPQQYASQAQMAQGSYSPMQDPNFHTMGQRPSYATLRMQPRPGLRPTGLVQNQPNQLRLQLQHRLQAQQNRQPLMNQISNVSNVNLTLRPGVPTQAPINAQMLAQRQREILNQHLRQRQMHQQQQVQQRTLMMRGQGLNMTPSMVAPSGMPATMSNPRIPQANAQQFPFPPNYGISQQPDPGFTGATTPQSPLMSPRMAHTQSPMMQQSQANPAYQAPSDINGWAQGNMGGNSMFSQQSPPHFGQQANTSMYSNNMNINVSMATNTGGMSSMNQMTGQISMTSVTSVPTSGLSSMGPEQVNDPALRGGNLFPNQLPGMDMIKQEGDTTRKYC
Compound,inhibition [1],inhibition [2]
O=C(CCCc1cccs1)N1CCN(S(=O)(=O)c2ccccc2Br)CC1,-1.31%,-4.17%
CCCc1nc(SCC(=O)Nc2cc(C)on2)c2ccccc2n1,1.01%,10.1%
COCc1ccc(C(=O)N2CCC(CCC(=O)Nc3cccc(C)c3)CC2)s1,27.4%,46.9% (active)

# From PubChem BioAssay
